This is part of a sample that, as a whole, favours compounds with a hit. Of some 83,000 tested, about 20% had one in any assay.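 Negative percent growth values reflect cell death: -40 means 40% of the cells present at the start died, and -100 means all died.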 Values without a mark were called inactive. Activity calls are given as the source filed them. How the source made its calls: active means growth percent below 10; inactive means the rest.

The assay concerns MDA-MB-468 breast. Kind of assay: NCI-60 one-dose screen, 48 h (100 = growth as untreated, 0 = no growth, -100 = all killed). The conditions noted are these: 10 µM unless noted.
`COc1cc(-c2cc(=O)oc3cc(O)ccc23)c(OC)c2c1OCO2`: the growth was 67.7%.
The same measure for `O=C(Nc1cccc2ccccc12)NC1CC1`: 96%; for `COc1ccc(/C=N/NC(=O)Cn2c(-c3ccc(S(C)(=O)=O)cc3)nc3ccccc32)cc1`: 98.3%.
Turning to `O=C(Nc1ccc2c(c1)-c1ccccc1C2)C1CC(=O)N(c2ccc3c(c2)OCO3)C1` (stereo not given), the growth is 52.7% [50 µM].
The same measure for `COc1cc(-c2nn(-c3cccc(NC(=O)CCN4CCN(C)CC4)c3)cc2-c2ccncc2)ccc1Cl`: 18.2%; for `COc1cc2cc(COc3nccc(-c4ccc(Cl)cc4)n3)c(=O)[nH]c2cc1OC`: 80.1%; for `NCCN1CCN(c2nc(-c3ccccc3)nc3nc(-c4ccccc4)oc23)CC1`: -33.6% (active).
The same measure for `Nc1nc2c(c3ncccc13)C(c1ccc(Cl)c(Cl)c1)Cc1ncccc1-2` (stereo not given): -6.48% (active); for `CC1CCC(C)(C)c2ccccc21` (stereo not given): 99.6%; for `CCOC(=O)c1ccc(NC(=O)NC2=NCCS2)cc1`: 29.6%.
Consider `COc1cc(Nc2ncc(F)c(Nc3ccc4c(n3)N(COP(=O)(O)O)C(=O)C(C)(C)O4)n2)cc(OC)c1OC`, for which the growth was 6.8% (active).
The same measure for `C=CC(=O)N[C@H](Cc1ccc(-c2cc(Cl)cc(Cl)c2)cc1)[C@H](O)[C@@H](O)C(=O)O`: 85.5%; for `O=C(Nc1ccc(Br)cc1F)c1cc(I)ccc1O`: -1.19% (active).
Take `O=C(O)COCC(=O)O`: the growth is 93.6%.
Under `CC1=C(C)C(=O)C(Nc2cccc(C(F)(F)F)c2)=C(Br)C1=O` stands -61.4% (active).
Regarding `CCN(CC)CCCC(C)N=C(C1=C(C(=NC(C)CCCN(CC)CC)c2cccc(OC)c2)C(=O)NC1=O)c1cccc(OC)c1` (stereo not given), the growth was -50.4% (active).
Under `COc1cc(C2CC(c3ccc(Nc4nc(NCCO)nc(Nc5ccc(Cl)cc5)n4)cc3)=Nc3c(N)nc(N)nc3N2)cc(OC)c1OC` (stereo not given) stands 58.6%.
The same measure for `Cc1cc2nc(C(Cl)Cl)nc(-c3cccs3)n2n1`: -52% (active); for `COc1ccc(-c2csc(N(C(=O)N3CCN(c4cc5c(cc4F)c(=O)c(C(=O)O)cn5C4CC4)CC3)c3ccccc3)n2)cc1`: 7.88% (active); for `CN1CCN(Cc2ccc(NC(=O)c3cncc(C#Cc4cnc5ccc(N6CCOCC6)nn45)c3)cc2C(F)(F)F)CC1`: -70.8% (active).
The same measure for `COc1cc(/C=N\Nc2ccccc2)ccc1OC(=O)c1ccccc1`: 44.2%; for `Cc1cccnc1NC1OC(=O)c2ccccc21` (stereo not given): 103%; for `CCCCCCCCn1ccc2cc(NC(=O)CN=[N+]=[N-])ccc21`: 105%.
`CCc1c2cc(Cl)ccc2n2cc(Cc3ccccc3)[nH]c(=O)c12`: the growth is 115%.
The same measure for `NS(=O)(=O)c1ccc(Nc2nc(N/N=C/c3ccc([N+](=O)[O-])cc3)nc(Nc3ccccc3)n2)cc1`: 1.11% (active); for `C=C1c2c(C)nn(-c3ccc(OC)cc3)c2N(C)C23C[C@@H]1C1(C)c4c(C)nn(-c5ccc(OC)cc5)c4N(C)C(C)(C[C@H]12)C3` (stereo not given in full): 31.9%; for `COc1cc(OC)c(/C=C/S(=O)(=O)Cc2ccc(OC)c(NC(=O)CCC(=O)NO)c2)c(OC)c1`: 40.4%.
The same measure for `C=CCN=c1sc(-c2ccc3ccccc3c2)cn1NC(=O)c1cc2ccc1CCc1ccc(cc1)CC2`: 39.1%; for `COC(=O)C1C2CC3c4[nH]c5cc(OC)ccc5c4CCN3CC2CC(OC2CCCCO2)C1OC` (stereo not given): 95.5%.
As to `CC(=O)CC(=O)c1ccccc1.[Cu+2]`, the growth is 96.7%.
In the case of `NC(=O)c1ccc(-c2c3ccccc3cc3c2ccc2ccccc23)cc1`, the growth was -11.3% (active).
Under `Nc1cccc2cccc([N+](=O)[O-])c12` stands 109%; under `CCn1c2c(c3ccccc31)SC1c3cccn3CCN1C2=S` (stereo not given), -1.66% (active).
Under `CC/C(=C(/c1ccc(Cl)cc1)c1ccc(OCCN2CCOCC2)cc1)c1ccccc1` stands 91%; under `Cc1ccccc1C1=N[C@@H](Cc2ccccc2)C(=O)c2c(nc3ccccn23)N1`, 104%.
For the compound `CC1(C)CC[C@]2(CN)CC[C@]3(C)C(=CC[C@@H]4[C@@]5(C)CCCNC(C)(C)[C@@H]5CC[C@]43C)[C@H]2C1`, the growth is 96.1%.
The same measure for `CC1(C)Oc2cc3oc(=O)ccc3cc2C[C@@H]1OCCOS(=O)(=O)c1ccc(C#N)cc1`: 90.6%.
In the case of `CC1=C(C(=O)Nc2ccc(F)cc2)C(c2ccc(C)cc2)C2=C(CC(C)(C)CC2=O)N1` (stereo not given), the growth was 84.7%.
Under `COc1ccc(Cc2nc(C#N)c(N3CCN(c4ccc(F)cc4)CC3)o2)cc1` stands 78%; under `CCN=c1sc2c(n1NC(=O)c1cc3ccc1CCc1ccc(cc1)CC3)C(=O)c1ccccc1C2=O`, -33.7% (active).

These data come from PubChem BioAssay (NCI).
